In PubChem BioAssay AID1508602 (The Scripps Research Institute Molecular Screening Center, 2020):
Where “and” joins values, the source holds several entries; their conditions need not be identical. Equal values may be shown once. Hit rate of the full screen: of about 650,000 compounds, about 6,800 (1%) were called active. Rule as the data show it: active = activation above about 4.9%; inactive = the rest. Only a selection was taken, and actives are over-represented in it overall. Some structures have more than one record in an assay (separate samples or runs), and their calls can disagree.

These molecules were tested against G-protein coupled receptor 151 (Homo sapiens) (UniProt Q8TDV0) (assay: activators of human GPR151, primary screen, cell-based, PathHunter beta-arrestin, luminescence (AID 1508602;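 also: 0% = median of compound wells and 100% = cells with positive control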)). Details: PathHunter beta-arrestin GPR151 cells, at 11.2 µM, stronger effect = higher value.
G-protein coupled receptor 151 (Homo sapiens), sequence (Q8TDV0 whole entry, looked up): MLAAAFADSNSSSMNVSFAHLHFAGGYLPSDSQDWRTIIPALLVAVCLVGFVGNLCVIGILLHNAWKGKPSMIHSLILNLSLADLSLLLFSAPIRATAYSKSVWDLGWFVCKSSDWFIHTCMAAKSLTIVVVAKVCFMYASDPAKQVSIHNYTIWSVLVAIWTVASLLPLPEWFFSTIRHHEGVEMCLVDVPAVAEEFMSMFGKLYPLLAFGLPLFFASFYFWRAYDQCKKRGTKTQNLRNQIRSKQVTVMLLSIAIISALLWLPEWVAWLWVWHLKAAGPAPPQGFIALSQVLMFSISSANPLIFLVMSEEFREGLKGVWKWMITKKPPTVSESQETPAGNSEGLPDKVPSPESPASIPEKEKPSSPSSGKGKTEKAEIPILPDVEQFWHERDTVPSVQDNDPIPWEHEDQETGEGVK

Structure (SMILES) | activation
COc1ccc2c(c1)C=C(CN1CCN(CC3CCCCC3)C(CCO)C1)CO2 (stereo unspecified) | 5.13% (active)
NC(=O)c1ccccc1NS(=O)(=O)c1cc(C(=O)O)c(Cl)cc1Cl | 1.03% (inactive)
O=C(C1CC12CCN(Cc1c(F)cccc1F)CC2)N1CCN(Cc2ccccc2)CC1 (stereo unspecified) | -0.828% (inactive)
Cc1cccc(C)c1-n1c(=S)sc2c(=O)n(-c3cccc(Cl)c3)c(SCC#N)nc21 | 7.07% (active)
COc1ccc(CCNc2cc(C)nc3ncnn23)cc1 | -0.69% (inactive)
CCn1c(C(CC(C)C)NC(=O)C2CC2)nc2cccnc21 (stereo unspecified) | -0.148% (inactive)
Cc1ccc2[nH]c3c(=O)n(CC(=O)NCCC4=CCCCC4)cnc3c2c1 | 0.423% (inactive)
Cn1ncc2c(NNC(=O)c3ccc(C(C)(C)C)cc3)ncnc21 | 1.02% (inactive)
CC(C)CC(=O)N1CCc2ccccc2C1 | -1.1% (inactive)
COc1ccc(-n2c(=S)[nH]c3cc(C(=O)Nc4cccc(Cl)c4)ccc3c2=O)c(OC)c1 | 1.31% (inactive)
CC1(C)Oc2ccc(C(=O)N3CCOCC3)cc2N(CC(=O)Nc2ccccc2)C1=O | -0.343% (inactive)
NC(=O)C1CCN(C(=O)c2ccc(C(F)(F)F)cc2)CC1 | -0.735% (inactive)
COCCNC(=O)c1cc2c(=O)n3ccccc3nc2n(CCc2ccccc2)c1=N | 4.99% (active)
CCOC(=O)C1CCN(C(=O)CN2C(=O)c3cccnc3Oc3ccc(C)cc32)CC1 | 2.66% (inactive)
CCN(CC)C(=O)C1CCCN(c2cccc(C(=O)NCCc3ccc(OC)cc3)n2)C1 (stereo unspecified) | 5.87% (active)
Cc1ccc(N2C(=O)C3C4c5ccccc5C(CO)(c5ccccc54)C3C2=O)cc1 (stereo unspecified) | -0.914% (inactive)
CCN(CC)C(=O)C1CCCN(c2cc(Nc3ccccc3)nc(N)n2)C1 (stereo unspecified) | 1.77% (inactive)
Cc1cc(=O)[nH]c(SCC(=O)Nc2cccc3ccccc23)n1 | 15.8% (active)
Cc1c(C(=O)Nc2nnc(C3CC3)s2)oc2ccc(Br)cc12 | -0.544% (inactive)
Fc1ccc(Nc2nc3ccccc3n3cnnc23)cc1 | -0.0284% (inactive)
C/C(=N\NC(=O)CNC(=O)c1ccccc1Br)c1ccccc1 | -0.31% (inactive)
O=C(NCCc1ccc(N2CCCC2)cc1)c1ccc(F)cc1 | 0.277% (inactive)
CSc1ccc2nc(NC(=O)c3ccccc3Cl)sc2c1 | -0.347% (inactive)

Structure (SMILES) | activation
CCc1cc(C(=O)N2CCCCC2C)cs1 (stereo unspecified) | 1.3% (inactive)
CCOC(=O)/C(C#N)=C\c1c(C)cc(C)c(COC)c1C | 4.44% (inactive)
O=C(NC1CCCCCC1)c1ccc(NS(=O)(=O)c2cccs2)cc1 | 2.64% (inactive)
CC(C)Oc1ccc(C(=O)Nc2sc3c(c2C(N)=O)CCCC3)cc1 | -0.378% (inactive)
CC(C)(C)c1ccc(OCCNC(=S)NC(=O)c2cncc(Br)c2)cc1 | 0.8% (inactive)
Cc1ccccc1CC1(CO)CCCN(Cc2ccncc2)C1 (stereo unspecified) | 5.32% (active)
O=S(=O)(c1ccc2c(c1)CCCC2)N1CCOC(c2ccccc2)C1 (stereo unspecified) | -1.43% (inactive)
O=C(/C=C/c1ccccc1Cl)Nc1ccc(I)cc1 | 1.42% (inactive)
CCOc1cc(CNCc2c(C(=O)O)n(CC)c3cc(OC)ccc23)ccc1OC | -1.01% (inactive)
CC12CCC(C(=O)Nc3cc(Cl)ccc3Cl)(CC1=O)C2(C)C (stereo unspecified) | -0.262% (inactive)
O=C(Nc1ccc2oc(-c3cccc(I)c3)nc2c1)c1cc(Br)ccc1Cl | -0.461% (inactive)
O=C(Cc1cccs1)Nn1c(-c2cccc([N+](=O)[O-])c2)nc2ccccc2c1=O | 5.65% (active)
CC(C)NCCOCCOc1ccc(I)cc1 | 0.568% (inactive)
CCCSc1[nH]c(=O)c(C(=O)O)cc1C#N | -0.367% (inactive)
CCCNc1nc(N2CCOCC2)nc2cc(OC)c(OC)cc12 | -0.145% (inactive)
Cc1cc2nc(-c3cccc(NC(=O)COc4ccc(Br)cc4)c3)oc2cc1C | -0.225% (inactive)
CC(C)[C@@H](N)Cn1nc(-c2cccs2)ccc1=O | 0.507% (inactive)
Brc1ccc(-c2cc(-c3ccccc3)c3cc(Br)ccc3n2)cc1 | 1.18% (inactive)
Cc1cc2nc(C3CCCCN3C(=O)c3cscn3)[nH]c2cc1C (stereo unspecified) | -0.0121% (inactive)
Cc1cc(N2C(=O)c3ccc(Oc4ccc(NC(=O)CSc5ccc(Cl)cc5)cc4)cc3C2=O)no1 | 1.59% (inactive)
COc1nc(Nc2ccccc2)nc(-c2csc3ccccc23)n1 | -0.667% (inactive)
O=C(N/N=C/c1ccccc1O)c1cc(-c2ccc(Cl)cc2)n[nH]1 | -0.397% (inactive)
Nc1nc(NC(=O)/C=C/c2ccc(F)cc2)nn1-c1ccccc1 | 10.7% (active)

Structure (SMILES) | activation
CCOc1ccc(-c2cc(C(=O)NCCCN3CCN(C)CC3)c3ccccc3n2)cc1 | 2.73% (inactive)
Cc1ccc(CNC(=O)CCCCCn2c(SCc3cc(=O)n4ccccc4n3)nc3ccsc3c2=O)cc1 | 1.39% (inactive)
O=C(O)C1CCC(CNc2nc(=S)[nH]c3ccccc23)CC1 (stereo unspecified) | -0.367% (inactive)
CC1CCN(CC(=O)Nc2ccccc2Cl)CC1 | 20.2% (active)
CCOC(=O)Cn1c(CNC(=O)c2ccco2)nc2ccccc21 | -1.37% (inactive)
c1ccc(-n2nnnc2NC2CCCCCC2)cc1 | -0.96% (inactive)
CC1CCCC(NCc2c(C(=O)O)n(Cc3ccc(Cl)cc3)c3ccccc23)C1C (stereo unspecified) | 7.5% (active)
COc1ccc(O)c(C(=O)/C=C/c2ccc(F)cc2)c1 | -1.75% (inactive)
Cc1ccc(NC(=O)Cn2c(C)c(C=O)c3ccccc32)cc1C | 1.3% (inactive)
Cc1sc2nc(CN(C(=O)C3CC3)C3CCCC3)[nH]c(=O)c2c1C | 0.605% (inactive)
COC(=O)c1ccc(Nc2nc3c(s2)CCc2ccccc2-3)cc1 | 1.88% (inactive)
Cc1ccc(NC(=O)C2CCCN(S(=O)(=O)c3ccc4c(c3)oc(=O)n4C)C2)cc1C (stereo unspecified) | -0.645% (inactive)
Cn1c(=NC(=O)CN2C(=O)CCC2=O)sc2cc([N+](=O)[O-])ccc21 | 1.44% (inactive)
CCCOc1ccc([N+](=O)[O-])cc1C1NC(=S)NC(C)=C1C(=O)OC (stereo unspecified) | -1.65% (inactive)
CC1(c2ccccc2NC(=O)c2ccc([N+](=O)[O-])cc2)CC1 | 6.15% (active)
CCCCNc1nc2c(c(=O)[nH]c(=O)n2C)n1CC(O)COC(C)C (stereo unspecified) | 0.097% (inactive)
CC(C)N(C(=O)CN(C)S(=O)(=O)c1cc(Cl)ccc1Cl)C(C)C | -0.725% (inactive)
CC(C)CNc1nc2c(c(=O)[nH]c(=O)n2C)n1CC(C)O (stereo unspecified) | 5.96% (active)
O=c1[nH]c(=S)[nH]c(O)c1C=Nc1ccc(F)c(Cl)c1 | 5.26% (active)
CCN1CCN(C(=O)c2cc3c(=O)n(C)c4ccccc4c3s2)CC1 | 0.989% (inactive)
COc1ccc(CCNC(=O)Cn2cnc3sc4c(c3c2=O)CCC4)cc1OC | 0.328% (inactive)
CCOC(=O)c1cnc2c(OC)cccc2c1Nc1ccc(Oc2ccccc2)cc1 | -0.414% (inactive)
NC(=S)N/N=C/c1ccc([N+](=O)[O-])cc1 | -0.328% (inactive) and 5.02% (active)

Structure (SMILES) | activation
Cc1ccc(C(=O)COC(=O)c2ccc3nc(-c4ccccc4)c(-c4ccccc4)nc3c2)cc1 | -0.519% (inactive)
Cc1cccc2c(C(=O)N3CCOCC3)cc(-c3ccccc3)nc12 | 0.152% (inactive)
O=C(O)CN1C(=O)CC(N2C(=O)/C(=C/c3ccc(F)cc3)SC2=S)C1=O (stereo unspecified) | -1.59% (inactive)
Cc1ccc(/C=C2/C(=O)NC(=O)N(c3ccccc3)C2=O)cc1[N+](=O)[O-] | 7.87% (active)
COc1ccc(NC(=O)Cn2nnc(-c3ccccc3NC(=O)c3cccc(C)c3)n2)cc1 | -0.639% (inactive)
COc1ccc(S(=O)(=O)N(C)CC(=O)NCc2ccccn2)cc1C | 2.7% (inactive)
CCCSc1nnc2c(n1)OC(c1cccc(Br)c1)Nc1ccccc1-2 (stereo unspecified) | -0.594% (inactive)
O=C(Cn1nnc2ccccc21)N/N=C/c1cccnc1 | 0.99% (inactive)
Cc1ccc(NC(=O)CSc2nnc(-c3ccc(O)cc3)n2C)cc1N | -0.276% (inactive)
COc1cccc(NC(=O)CN(C)S(=O)(=O)c2ccc3c(c2)SCC(=O)N3)c1 | 5.58% (active)
CCN1CCN(c2cc(Nc3cccc(OC)c3)c3c4c(onc24)-c2ccccc2C3=O)CC1 | -1.99% (inactive)
C/C(N)=C1\C(=O)C(=O)N(C)C1c1ccccc1 (stereo unspecified) | -1.33% (inactive)
Cc1ccc2c(c1)N(CC(=O)N1CCC(C)CC1)C(=O)c1cccnc1O2 | 5.35% (active)
COc1cc(C2C3=C(CC(C)(C)CC3=O)Nc3ccc4ncccc4c32)ccc1OC(C)=O (stereo unspecified) | -0.317% (inactive)
O=C(Cc1ccccc1)N/N=C/c1ccc([N+](=O)[O-])cc1 | -0.27% (inactive)
O=C(NCCc1ccccc1)C(=O)NCCC1CCCCC1 | -1.51% (inactive)
Cc1cc(C)cc(OCC(=O)NNC(=O)c2cccc(Cl)c2)c1 | 0.56% (inactive)
C=CSC1=C(C#N)C(c2cccc3ccccc23)CC(=O)N1 (stereo unspecified) | 0.0614% (inactive)
N#Cc1ccc(C(=O)OCc2ccc(Br)cc2)cc1 | -1.47% (inactive)
O=C(Nc1ccc2cn[nH]c2c1)c1ccc(F)cc1F | -2.11% (inactive)
COC(=O)c1cc(CNC(=O)c2cc3ncccn3n2)cc(NC(=O)Cc2ccsc2)c1 | -0.0871% (inactive)
COc1ccc(OC)c(/C=N/n2nnnc2N)c1 | 8.6% (active)
